Reference: PubChem BioAssay (NCATS)
Where “and” joins values, the source holds several entries; their conditions need not be identical. Equal values may be shown once. Inconclusive results are not listed. Where a structure was tested more than once in an assay, its records may differ in their call. Calls of active or inactive are those of the source. Unless noted, the call rests on the fitted dose curve; in most records, active means well fitted curve in the direction sought with a large enough effect; inconclusive means small, poorly fitted or top-dose-only effect, or another doubt; inactive means no such curve, though single readings can be large; an effect the other way counts as inactive or inconclusive.

Experiments:
[1] = tested on: Es-2; assay: Primary qHTS to identify gynecologic anti-cancer compounds using libraries of approved drugs and bioactive compounds (AID 1345084); conditions: Gynecologic cancer cell panel viability, ATPlite luminescence, 48 h; series mostly up to 57.5 µM; further: on the % scale 0 is the no-effect control and ±100 the full control effect; nearly all actives have a fitted effect of over 55% in size
Outline: (§1)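 Cells, 1,000 per well, plated 16 h, then exposed 48 h at 37 C to compounds. Viability by ATPlite luminescence after 15 min at room temperature.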

[2] = tested on: HeLa; assay: as above; conditions: Gynecologic cancer cell panel viability, ATPlite luminescence, 48 h; series mostly up to 57.5 µM
Outline: as §1

[3] = tested on: Hek293T; assay: as above; conditions: Gynecologic cancer cell panel viability, ATPlite luminescence, 48 h, control line for the selectivity index; series mostly up to 57.5 µM
Outline: as §1

[4] = tested on: JEG-3; assay: as above; conditions: Gynecologic cancer cell panel viability, ATPlite luminescence, 48 h; series mostly up to 57.5 µM
Outline: as §1

[5] = tested on: OV90; assay: as above; conditions: Gynecologic cancer cell panel viability, ATPlite luminescence, 48 h; series mostly up to 57.5 µM
Outline: as §1

[6] = tested on: PA-1; assay: as above; conditions: Gynecologic cancer cell panel viability, ATPlite luminescence, 48 h; series mostly up to 57.5 µM
Outline: as §1

[7] = tested on: SKOV3; assay: as above; conditions: Gynecologic cancer cell panel viability, ATPlite luminescence, 48 h; series mostly up to 57.5 µM
Outline: as §1

[8] = tested on: Tov-21-G; assay: as above; conditions: Gynecologic cancer cell panel viability, ATPlite luminescence, 48 h; series mostly up to 57.5 µM
Outline: as §1

[9] = tested on: Tov112D; assay: as above; conditions: Gynecologic cancer cell panel viability, ATPlite luminescence, 48 h; series mostly up to 57.5 µM
Outline: as §1

[10] = Drug repurposing screens with cells derived from glioblastoma tumor samples (AID 1345199); conditions: GBM patient neurospheres viability, ATP luminescence, 48 h; further: nearly all actives have a fitted effect of over 40% in size; further: potency means the concentration at half of the fitted maximal effect; on activity, negative = cell killing: on the % scale 0 is the no-effect control and ±100 the full control effect
Outline: (§2)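 Primary testing used CD133+ neurospheres from four GBM patients, seven concentrations, 48 h exposure and ATP-based viability; confirmation added three slower-growing patient lines.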

[11] = tested on: astro; assay: as above; conditions: viability, ATP luminescence, 48 h; series mostly up to 45.9 µM
Outline: as §2

[12] = molecular target: Nuclear receptor subfamily 1 group I member 2 (Rattus norvegicus) (UniProt Q9R1A7); assay: qHTS assay for small molecule activators of the rat pregnane X receptor (rPXR) signaling pathway (AID 651751; call rule not given here; further: 0% is about no effect); conditions: rPXR reporter cells, luciferase (One-Glo), 24 h
[13] = qHTS assay for small molecule activators of the human pregnane X receptor (PXR) signaling pathway (AID 720659; call rule not given here; further: 0% is about no effect)
[14] = at 45.9 µM (top of the series), tumour line B
[15] = at 45.9 µM (top of the series), tumour line D
[16] = at 46 µM (top of the series), tumour line A

Nuclear receptor subfamily 1 group I member 2 (Rattus norvegicus), sequence (Q9R1A7 whole entry, looked up): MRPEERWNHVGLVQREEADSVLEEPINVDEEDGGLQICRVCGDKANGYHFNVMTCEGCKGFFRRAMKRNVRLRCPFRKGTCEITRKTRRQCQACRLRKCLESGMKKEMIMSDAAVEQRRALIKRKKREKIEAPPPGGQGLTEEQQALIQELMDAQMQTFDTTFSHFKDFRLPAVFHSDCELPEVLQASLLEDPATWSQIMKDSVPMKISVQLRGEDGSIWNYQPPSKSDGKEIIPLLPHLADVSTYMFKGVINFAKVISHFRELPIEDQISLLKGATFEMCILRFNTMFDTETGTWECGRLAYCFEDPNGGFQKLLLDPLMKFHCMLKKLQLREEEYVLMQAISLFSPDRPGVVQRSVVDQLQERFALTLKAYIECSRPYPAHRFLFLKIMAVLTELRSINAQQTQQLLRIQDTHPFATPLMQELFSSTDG

COC(=O)C(Cl)C(=O)OC
inactive: Potency [1] | Potency [2] | outcome [3] | outcome [4] | Potency [5] | Potency [6] | outcome [7] | Potency [8] | Potency [9] | activity, negative = cell killing [10, 14] -9.36% | activity, negative = cell killing [10, 15] -17% | activity, negative = cell killing [10, 16] -23.7% | Potency [11]

CC(NC(C)(C)C)C(=O)c1cccc(Cl)c1 (stereo not given)
inactive: Potency [1] | Potency [2] | outcome [3] | outcome [4] | Potency [5] | Potency [6] | outcome [7] | Potency [8] | Potency [9] | activity, negative = cell killing [10, 14] -9.74% | activity, negative = cell killing [10, 15] 3.9% | Potency [11]

CCCCCCC(=O)CCCCCC/C=C/C[C@@H](O)[C@H](O)[C@@](N)(CO)C(=O)O
active: Potency ([10]; tumour line A) 35.5 µM
inactive: Potency [1] | Potency [2] | outcome [3] | outcome [4] | Potency [5] | Potency [6] | outcome [7] | Potency [8] | Potency [9] | activity, negative = cell killing [10, 14] -13.1% and -22.4% | activity, negative = cell killing [10, 15] -26.9% and -22.9% | Potency [11]

CC(C)c1cccc(C(C)C)c1O
inactive: Potency [1] | Potency [2] | outcome [3] | outcome [4] | Potency [5] | Potency [6] | outcome [7] | Potency [8] | Potency [9] | activity, negative = cell killing [10, 14] 6.49% | activity, negative = cell killing [10, 15] 2.93% | activity, negative = cell killing [10, 16] -26.1% | max response [12] -2.57%

c1ccc2c(c1)sc1ccccc12
inactive: Potency [1] | Potency [2] | outcome [3] | outcome [4] | Potency [5] | Potency [6] | outcome [7] | Potency [8] | Potency [9] | activity, negative = cell killing [10, 14] -12.7% | activity, negative = cell killing [10, 15] -8% | activity, negative = cell killing [10, 16] -9.49% | Potency [11]

O=[N+]([O-])O[C@H]1CO[C@H]2[C@@H]1OC[C@H]2O[N+](=O)[O-]
inactive: Potency [1] | Potency [2] | outcome [3] | outcome [4] | Potency [5] | Potency [6] | outcome [7] | Potency [8] | Potency [9] | activity, negative = cell killing [10, 14] -6.92% | activity, negative = cell killing [10, 15] 3.62% | activity, negative = cell killing [10, 16] -13.3% | Potency [11]

CCOC(=O)CC(SP(=S)(OC)OC)C(=O)OCC (stereo not given)
inactive: Potency [1] | Potency [2] | outcome [3] | outcome [4] | Potency [5] | Potency [6] | outcome [7] | Potency [8] | Potency [9] | activity, negative = cell killing [10, 14] -14.8% | activity, negative = cell killing [10, 16] -27.3% | activity, negative = cell killing ([10]; at 91.6 µM (top of the series), tumour line B) -2.57% | activity, negative = cell killing ([10]; at 91.6 µM (top of the series), tumour line D) -14% | Potency [11] | max response [12] -0.753% and 0.726% and 3.47% | outcome [13]

COP(=S)(OC)Oc1cc(Cl)c(Cl)cc1Cl
inactive: Potency [1] | Potency [2] | outcome [3] | outcome [4] | Potency [5] | Potency [6] | outcome [7] | Potency [8] | Potency [9] | activity, negative = cell killing [10, 14] 10.9% and 7.75% | activity, negative = cell killing [10, 15] -10.8% and 1.81% | activity, negative = cell killing [10, 16] -24.7% and -15.3% | Potency [11] | max response [12] 1.25% | outcome [13]

CC(C)NC(C)C
inactive: Potency [1] | Potency [2] | outcome [3] | outcome [4] | Potency [5] | Potency [6] | outcome [7] | Potency [8] | Potency [9] | activity, negative = cell killing [10, 14] 6.4% | activity, negative = cell killing [10, 15] 4.87% | activity, negative = cell killing [10, 16] 1.87% | Potency [11] | max response [12] 7.26% | outcome [13]

CNCC(=O)c1ccc(O)c(O)c1
inactive: Potency [1] | Potency [2] | outcome [3] | outcome [4] | Potency [5] | Potency [6] | outcome [7] | Potency [8] | Potency [9] | activity, negative = cell killing [10, 14] -11.2% | activity, negative = cell killing [10, 15] -3.6% | Potency [11]

NC1=NC(=O)C(c2ccccc2)O1 (stereo not given)
inactive: Potency [1] | Potency [2] | outcome [3] | outcome [4] | Potency [5] | Potency [6] | outcome [7] | Potency [8] | Potency [9] | activity, negative = cell killing [10, 14] -0.343% | activity, negative = cell killing [10, 15] -7.44% | activity, negative = cell killing [10, 16] -19.1% | Potency [11]

CC(C)N(CCC(C(N)=O)(c1ccccc1)c1ccccn1)C(C)C (stereo not given)
inactive: Potency [1] | Potency [2] | outcome [3] | outcome [4] | Potency [5] | Potency [6] | outcome [7] | Potency [8] | Potency [9] | activity, negative = cell killing [10, 14] -20.9% | activity, negative = cell killing [10, 15] 4.58% | Potency [11]

COP(=S)(OC)Oc1ccc(S(=O)(=O)N(C)C)cc1
inactive: Potency [1] | Potency [2] | outcome [3] | outcome [4] | Potency [5] | Potency [6] | outcome [7] | Potency [8] | Potency [9] | activity, negative = cell killing [10, 14] -4.11% | activity, negative = cell killing [10, 15] -25% | activity, negative = cell killing [10, 16] -29.3%

NCCc1ccc(O)cc1
inactive: Potency [1] | Potency [2] | outcome [3] | outcome [4] | Potency [5] | Potency [6] | outcome [7] | Potency [8] | Potency [9] | activity, negative = cell killing [10, 14] -7.62% | activity, negative = cell killing [10, 15] 3.08% | activity, negative = cell killing [10, 16] -19.3% | max response [12] 0.0715% | outcome [13]

CCCCCCCCCC(=O)O[C@H]1CC[C@H]2[C@@H]3CCC4=CC(=O)CC[C@@H]4[C@H]3CC[C@]12C
inactive: Potency [1] | Potency [2] | outcome [3] | outcome [4] | Potency [5] | Potency [6] | outcome [7] | Potency [8] | Potency [9] | activity, negative = cell killing [10, 14] -3.32% | activity, negative = cell killing [10, 15] -5.94% | Potency [11]

CCC1(c2ccccc2)C(=O)N(COC)C(=O)N(COC)C1=O
inactive: Potency [1] | Potency [2] | outcome [3] | outcome [4] | Potency [5] | Potency [6] | outcome [7] | Potency [8] | Potency [9] | activity, negative = cell killing [10, 14] -7.62% | activity, negative = cell killing [10, 15] 2.45% | activity, negative = cell killing [10, 16] -19.3%
